# Where “and” joins values, the source holds several entries; their conditions need not be identical. Identical values can stand only once. Records with an inconclusive call do not appear. Calls of active or inactive are those of the source. How the source made its calls, unless noted: active means hit-call score of the fitted dose curve at least 0.9, where 1 is the maximum; inconclusive means response in the unintended direction; inactive means score below 0.9.
# Assays:
# [1] = tested on: Thyroperoxidase (TPO), gene 54314; experiment: CCTE_Simmons_AUR_rTPO: CCTE's Amplex UltraRed Assay for Thyroperoxidase (TPO) Inhibition, Simmons Lab (AID 2283662);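 on AC50: potency for loss of signal meaning inhibition of peroxidase activity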
# Method in brief: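 Rat thyroid microsomal TPO + 25 uM AUR in 200 mM K phosphate; cpd 5 nM–87.5 uM [final], 8 conc, 0.5% DMSO; 300 uM H2O2 starts rxn; 37C dark 30 min; endpoint FI 544/590 nm; n=3.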
# [2] = Tanguay_ZF_120hpf_AXIS_legacy: (Legacy) Oregon State University Tanguay Lab 120 Hour Post-fertilization zebrafish Assay for Body Axis Malformation (AID 2283635);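 further: potency for an increased fraction of larvae scored with body axis malformation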
# Method in brief: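 Each dechorionated embryo was exposed alone from 6 hpf, with DMSO at 0.64% (vol/vol) and trimethyltin chloride 5 uM as positive control. Axis malformation was recorded at 120 hpf unless the embryo had died.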
# [3] = Tanguay_ZF_120hpf_EYE_legacy: (Legacy) Oregon State University Tanguay Lab 120 Hour Post-fertilization zebrafish Assay for Eye Malformation (AID 2283636);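 further: binary presence or absence of eye malformation scored by brightfield in 120 hpf larvae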
# Method in brief: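 Static waterborne exposure of dechorionated zebrafish embryos (strain Tropical 5D), 6 to 120 hpf, sealed plates at 28C, 0.64% DMSO vehicle. Eye malformation is scored as a binary endpoint, with gain of signal analysed relative to DMSO.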
# [4] = Tanguay_ZF_120hpf_SNOU_legacy: (Legacy) Oregon State University Tanguay Lab 120 Hour Post-fertilization zebrafish Assay for Snout Malformation (AID 2283637)
# Method in brief: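 Dechorionated zebrafish, individually housed from 6 hpf in covered, sealed wells at 28C with 0.64% DMSO vehicle, were examined at 120 hpf for snout malformation. Responses were binary and analysed positive-direction relative to DMSO.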
# [5] = Tanguay_ZF_120hpf_JAW_legacy: (Legacy) Oregon State University Tanguay Lab 120 Hour Post-fertilization zebrafish Assay for Jaw Malformation (AID 2283638)
# Method in brief: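 Wild-type 5D embryos, chorion removed at 4 hpf, dosed singly from 6 hpf; 28C static, sealed, foil-covered, to 120 hpf. Endpoint: jaw defect yes/no (brightfield); mortality excludes scoring.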
# [6] = Tanguay_ZF_120hpf_OTIC_legacy: (Legacy) Oregon State University Tanguay Lab 120 Hour Post-fertilization zebrafish Assay for Otic Vesicle Malformation (AID 2283639)
# Method in brief: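 Wild-type zebrafish larvae, whole-embryo exposure from early stage to 120 hpf at 28C. Binary brightfield scoring of otic vesicle morphology, fitted in the positive direction against the DMSO baseline.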
# [7] = Tanguay_ZF_120hpf_PE_legacy: (Legacy) Oregon State University Tanguay Lab 120 Hour Post-fertilization zebrafish Assay for Pericardial Edema (AID 2283640)
# Method in brief: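 Zebrafish larvae are exposed from early development to 120 hpf at 28C, with 0.64% DMSO final. Each surviving larva receives a yes/no pericardial edema call by brightfield imaging, analysed relative to the DMSO baseline.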
# [8] = Tanguay_ZF_120hpf_BRAI_legacy: (Legacy) Oregon State University Tanguay Lab 120 Hour Post-fertilization zebrafish Assay for Brain Malformation (AID 2283641)
# Method in brief: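 Static exposure of staged wild-type embryos until 120 hpf, kept at 28C with light excluded and final DMSO of 0.64% (vol/vol). Presence or absence of brain malformation was noted under brightfield; mortality precluded scoring.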
# [9] = Tanguay_ZF_120hpf_SOMI_legacy: (Legacy) Oregon State University Tanguay Lab 120 Hour Post-fertilization zebrafish Assay for Somite Malformation (AID 2283647)
# Method in brief: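 Somitogenesis defects are recorded as binary calls in whole larvae at 120 hpf after continuous static chemical exposure starting at 6 hpf in dechorionated 5D embryos. DMSO serves as negative control and baseline.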
# [10] = Tanguay_ZF_120hpf_PFIN_legacy: (Legacy) Oregon State University Tanguay Lab 120 Hour Post-fertilization zebrafish Assay for Pectoral Fin Malformation (AID 2283648);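 further: each larva judged yes or no for fin defect by brightfield with dead larvae skipped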
# Method in brief: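 Scoring of pectoral fin malformation was binary, made at 120 hpf on larvae exposed statically from 6 hpf after enzymatic chorion removal. Activity was fitted upward relative to DMSO controls at 0.64% (vol/vol).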
# [11] = Tanguay_ZF_120hpf_CFIN_legacy: (Legacy) Oregon State University Tanguay Lab 120 Hour Post-fertilization zebrafish Assay for Caudal Fin Malformation (AID 2283649)
# Method in brief: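 Single dechorionated 5D wild-type embryos are dosed at 6 hpf (final DMSO 0.64%) and held statically at 28C. Caudal fin malformation is recorded as present or absent at 120 hpf under brightfield, excluding dead embryos.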
# [12] = Tanguay_ZF_120hpf_PIG_legacy: (Legacy) Oregon State University Tanguay Lab 120 Hour Post-fertilization zebrafish Assay for Pigmentation Malformation (AID 2283650)
# Method in brief: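 Endpoint is incidence of abnormal pigmentation at 120 hpf in dechorionated 5D zebrafish exposed singly from 6 hpf at 28C, DMSO vehicle at 0.64%. Embryos dying by 24 or 120 hpf are excluded from scoring.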
# [13] = Tanguay_ZF_120hpf_SWIM_legacy: (Legacy) Oregon State University Tanguay Lab 120 Hour Post-fertilization zebrafish Assay for Swim Bladder Malformation (AID 2283654);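 further: swim bladder malformation in each larva scored yes or no under brightfield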
# Method in brief: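 Static waterborne exposure of single dechorionated Tropical 5D zebrafish embryos, 6–120 hpf, 28C, 0.64% DMSO final. Read-out: swim bladder malformation, present/absent, relative to DMSO negative control; trimethyltin chloride 5uM served as positive control.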
# [14] = Tanguay_ZF_120hpf_TRUN_legacy: (Legacy) Oregon State University Tanguay Lab 120 Hour Post-fertilization zebrafish Assay for Truncated Body (AID 2283655)
# Method in brief: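 Single dechorionated zebrafish embryos received test chemical from 6 hpf in 0.64% DMSO, kept at 28C. At 120 hpf, brightfield inspection noted any truncated body.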
# [15] = Tanguay_ZF_120hpf_NC_legacy: (Legacy) Oregon State University Tanguay Lab 120 Hour Post-fertilization zebrafish Assay for Notochord and Tail Malformation (AID 2283656)
# Method in brief: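 Binary notochord-distortion calls, made by brightfield inspection, form the read-out; activity is fitted in the positive direction against DMSO. Exposure ran statically from 6 to 120 hpf at 28C with 0.64% DMSO.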
# [16] = Tanguay_ZF_120hpf_TR_legacy: (Legacy) Oregon State University Tanguay Lab 120 Hour Post-fertilization zebrafish Assay for Touch Response (AID 2283667)
# Method in brief: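 Readout is presence or absence of touch response in 120 hpf zebrafish larvae, assessed by brightfield observation after continuous static exposure at 28C. Final vehicle was 0.64% (vol/vol) DMSO.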
# [17] = STM_H9_OrnithineISnorm_perc: Stemina devTOX quickPredict H9 human embryonic stem cell (hESC)-based Assay for Ornithine (ORN) Metabolite Biomarker, Normalized (AID 2283712; active means hit-call score of the fitted dose curve at least 0.9, where 1 is the maximum; inactive means score below 0.9;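 further: ornithine released into spent medium during last day measured by mass spectrometry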)
# Method in brief: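 Metabolite endpoint from spent media of pluripotent H9 cells treated 72 h with daily re-feeding; ornithine measured by UPLC-HRMS against its 13C spike-in and referenced to the median 0.1% DMSO vehicle response.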
# [18] = STM_H9_CystineISnorm_perc: Stemina devTOX quickPredict H9 human embryonic stem cell (hESC)-based Assay for Cystine (CYSS) Metabolite Biomarker, Normalized (AID 2283713; active means hit-call score of the fitted dose curve at least 0.9, where 1 is the maximum; inactive means score below 0.9)
# Method in brief: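 Normalized cystine level in conditioned medium from the final 24h of a 72h treatment of pluripotent H9 cells (daily media and compound renewal). Quantified by UPLC-HRMS with C13-labeled internal standard; scaled to median of 0.1% DMSO vehicle wells.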
# [19] = STM_H9_OrnCyssISnorm_ratio: Stemina devTOX quickPredict H9 human embryonic stem cell (hESC)-based Assay for Ornithine (ORN):Cystine (CYSS) Ratio (AID 2283714)
# Method in brief: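 H9 hESC, 72h, q24h re-dose; last-day media → acetonitrile deproteinization → UPLC-HRMS. ORN:CYSS ratio from isotope-normalized EIC areas, vs 0.1% DMSO; MTX references on each plate.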
smiles,measurement,setting,value
O=C(O)CCCCCCCCC(=O)O,outcome,[1],inactive
CCCCCC(C=O)=Cc1ccccc1,AC50,[1],19.4 µM (active)
CCOC(=O)c1ccc(N)cc1,AC50,[1],22.2 µM (active)
Cc1ccc(S(=O)(=O)Oc2ccc(N=Nc3ccc(-c4ccc(N=Nc5c(O)ccc6cc(S(=O)(=O)O)cc(S(=O)(=O)O)c56)c(C)c4)cc3C)cc2)cc1,AC50,[1],18.2 µM (active)
O=C1OC[C@H](Cc2cccc(O)c2)[C@H]1Cc1cccc(O)c1,AC50,[1],7.74 µM (active)
CCOc1ccccc1O,AC50,[1],19.1 µM (active)
[O-]n1ccccc1=S.[O-]n1ccccc1=S.[Zn+2],AC50,[1],3.72 µM (active)
CSCCC=O,AC50,[1],43.8 µM (active)
Cc1cc(C)nc(NS(=O)(=O)c2ccc(N)cc2)n1,AC50,[1],14.3 µM (active)
CCCCCCCCC=CCCCCCCCC1=NCCN1CCO,AC50,[1],37.9 µM (active) and 8.64 µM (active)
CN(C)c1cccc(O)c1,AC50,[1],1.34 µM (active)
CS(=O)(=O)OCCCCOS(C)(=O)=O,AC50,[2],38.7 µM (active)
same,outcome,[3],inactive
same,outcome,[4],inactive
same,outcome,[5],inactive
same,outcome,[6],inactive
same,outcome,[7],inactive
same,outcome,[8],inactive
same,outcome,[9],inactive
same,outcome,[10],inactive
same,outcome,[11],inactive
same,outcome,[12],inactive
same,outcome,[13],inactive
same,outcome,[14],inactive
same,AC50,[15],47.1 µM (active)
same,AC50,[1],30.6 µM (active)
same,outcome,[16],inactive
same,AC50,[17],36.3 µM (active)
same,AC50,[18],5.25 µM (active)
same,AC50,[19],31.2 µM (active)
CCc1ccc(O)cc1,outcome,[1],inactive
CC(C)NCC(O)COc1ccc(CC(N)=O)cc1 (centres undefined),outcome,[1],inactive
Cc1cc(S(=O)(=O)O)ccc1N=Nc1c(O)ccc2ccccc12,AC50,[1],35 µM (active)
Nc1ccc2cc(S(=O)(=O)O)cc(O)c2c1N=Nc1ccccc1C(F)(F)F,AC50,[1],20.2 µM (active)
COc1ccccc1N=Nc1c(S(=O)(=O)O)cc2cc(S(=O)(=O)O)cc(NC(C)=O)c2c1O,AC50,[1],34.8 µM (active)
CCCCCCCCc1ccc(S(=O)(=O)O)cc1,AC50,[1],43.8 µM (active)
CCc1cc(Cc2cc(CC)cc(C(C)(C)C)c2O)c(O)c(C(C)(C)C)c1,AC50,[1],1.8 µM (active)
CC(C)CCCCCCCCCCCCCCC(=O)O,AC50,[1],43.8 µM (active)
Oc1ccc2cc(SSc3ccc4cc(O)ccc4c3)ccc2c1,AC50,[1],2.45 µM (active)
CCCCCCCCCCCCCCN(CCO)CCO,AC50,[1],44.8 µM (active)
O=C(O)c1ccc(O)cc1,AC50,[1],35.3 µM (active)
CCCCC(CC)COC(=O)c1ccc(O)cc1 (centres undefined),AC50,[1],44.7 µM (active)
O=C1c2ccccc2C(=O)c2c(O)ccc(O)c21,AC50,[19],10 µM (active)
C=CC(C)(O)CCC=C(C)C (centres undefined),outcome,[19],inactive

# Reference: PubChem BioAssay (EPA / NIEHS)
